In all, about 170,000 compounds went through this assay and about 460 (0.27%) were called active.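 Rule for the calls: active = inhibition above the plate cutoff, the mean inhibition of test wells on that plate plus 3 SD (cut at about 28% in these data); inactive = the rest.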 Many of the other results were omitted from the sample, so actives are more common in it than they were.
Each compound was assayed against Sphingosine 1-phosphate receptor 3 (Homo sapiens) (UniProt Q99500) (assay: S1P3 receptor antagonists, primary screen, cell-based (AID 485;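 note: cells challenged with S1P at its EC80 of 0.8 µM; blue over green emission ratio from cleaved BLA substrate after 4 h stimulation; 0% = S1P-stimulated wells and 100% = unstimulated DMSO-only wells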)). Conditions: CHO S1P3 NFAT-BLA reporter, FRET fluorescence, antagonist mode; at 4.98 µM; stronger effect = higher value.
Sequence of Sphingosine 1-phosphate receptor 3 (Homo sapiens) (Q99500 whole entry, looked up): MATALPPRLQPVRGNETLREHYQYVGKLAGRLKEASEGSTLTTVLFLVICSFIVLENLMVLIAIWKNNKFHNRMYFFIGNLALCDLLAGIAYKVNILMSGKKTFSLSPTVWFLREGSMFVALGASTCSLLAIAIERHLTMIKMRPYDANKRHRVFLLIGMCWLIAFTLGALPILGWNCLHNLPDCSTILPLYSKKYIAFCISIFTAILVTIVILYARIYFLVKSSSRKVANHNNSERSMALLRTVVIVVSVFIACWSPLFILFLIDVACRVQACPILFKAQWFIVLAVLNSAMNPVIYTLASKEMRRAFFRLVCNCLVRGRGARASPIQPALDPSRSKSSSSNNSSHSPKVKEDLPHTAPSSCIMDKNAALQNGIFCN

Structure (SMILES) | inhibition
CCOC(=O)C1=C(c2ccccc2)NC(=S)NC1c1ccc(Cl)cc1 (stereo unspecified) | -1.74% (inactive)
COc1ccc(CC(=O)N[C@@H](CCSC)c2nc3ccccc3[nH]2)cc1 | -1.34% (inactive)
COc1ccc(/C=C/CN2CCCC(C(=O)c3cc(F)ccc3F)C2)cc1 (stereo unspecified) | -10.6% (inactive)
COc1ccc(NC(=O)C2CCC(CNc3c(N4CCCCC4)c(=O)c3=O)CC2)c(OC)c1 (stereo unspecified) | -5.91% (inactive)
CC(C)Oc1ccccc1C(=O)NC(CO)C(=O)O (stereo unspecified) | 28.6% (active)
O=C(CSc1nc2ccccc2[nH]1)c1cccs1 | -5% (inactive)
COc1ccccc1C(=O)NNC(=O)c1ccc(NC(=O)c2ccccc2)cc1 | -4.89% (inactive)
CCCc1ccc(C(=O)[C@@H]2[C@@H](C(C)=O)N3c4ccc(F)cc4C=C[C@@H]3[C@@]23C(=O)Nc2ccccc23)cc1 | 3% (inactive)
O=C(NCc1cccnc1)C(=O)Nc1nc(-c2ccccc2)cs1 | 10.3% (inactive)
O=C(NCC(c1cccs1)N1CCOCC1)c1cc(-c2ccccn2)nc2ccccc12 (stereo unspecified) | -2.5% (inactive)
CCOC(=O)c1cn(CC)c2cc(F)c(F)cc2c1=O | 1.3% (inactive)
COc1ccc(Cc2cc(-c3ccc(F)cc3)n[nH]c2=O)cc1 | 16.1% (inactive)
CCOC(=O)c1c(C)[nH]c(C2=NNC(=NC(C)COC)SC2)c1C (stereo unspecified) | -26% (inactive)
CCC(C)N(C(=O)COC(=O)C1C(C(=O)OC)=C(C)NC(C)=C1C(=O)OC)C1CCS(=O)(=O)C1 (stereo unspecified) | -2.76% (inactive)
O=Cc1ccc(OCc2cn3ccccc3n2)cc1 | -13.1% (inactive)
Cc1c(CN2CCCCC2)c(O)n(CCO)c(=O)c1C#N | -12.4% (inactive)
O=C(N/N=C/c1cccc([N+](=O)[O-])c1)c1ccncc1 | -7.73% (inactive)
Cn1c(C(=O)O)ccc1S(=O)(=O)N(Cc1ccccc1)Cc1ccccc1 | 3.65% (inactive)
O=C(NCCCNc1ccc([N+](=O)[O-])cc1Cl)c1ccccc1F | -0.7% (inactive)
Cc1cc(C)nc(Nc2cc([N+](=O)[O-])ccc2C)n1 | 11.2% (inactive)
CC(C)(C)c1ccc(CCC2OCC(CN3CCOCC3)O2)cc1 (stereo unspecified) | 10.3% (inactive)
COC(=O)c1c(NC(C)=O)sc(C(=O)Nc2ccccc2OC)c1C | 6.94% (inactive)
COc1ccccc1Nc1nc(N)nc(CSC(=S)N2CCOCC2)n1 | 3% (inactive)
O=C(O)c1ccccc1OCc1ccccc1Cl | 8.64% (inactive)

Structure (SMILES) | inhibition
CC[C@H]1CN2CCc3cc(OC)c(OC)cc3[C@@H]2C[C@@H]1C[C@H]1NCCc2cc(OC)c(OC)cc21 | 97.4% (active)
COc1ccccc1-n1c(SCC(=O)O)nc2sc3c(c2c1=O)CCC3 | -7.86% (inactive)
Cc1ccc(CN(C)CC(=O)Nc2cccc([N+](=O)[O-])c2)o1 | -19.1% (inactive)
CC1C(=O)NC(=O)C1c1ccccc1 (stereo unspecified) | 5.96% (inactive)
CC12CN3CCN(CC(C3)/C1=N\NC(=O)c1ccccc1N)C2 | -5.45% (inactive)
COc1ccc(CS(=O)/C(Cl)=C(/Cl)C(=O)Nc2ccc(OC)nc2)cc1 (stereo unspecified) | 56.4% (active)
CC(=O)Nc1cccc(C(=O)Nc2nc(C)cs2)c1 | -16.1% (inactive)
O=C(N/N=C/c1ccc([N+](=O)[O-])o1)c1cccc(S(=O)(=O)N2CCOCC2)c1 | 8.39% (inactive)
CN(C)CCCN(Cc1cc2cc3c(cc2[nH]c1=O)OCCO3)C(=O)NC1CCCCC1 | -12.8% (inactive)
CCc1ccc(C(=O)OCC(=O)NCC(F)(F)F)cc1 | -9.42% (inactive)
O=C(NCc1ccco1)C1CCCN1S(=O)(=O)c1ccccc1C(F)(F)F (stereo unspecified) | 5.85% (inactive)
COc1ccccc1NC(=O)C1=C(C)NC(=O)NC1c1ccc(C)s1 (stereo unspecified) | 1.95% (inactive)
Cc1ccc(S(=O)(=O)N(CC(=O)NN=C2CCN(C)CC2)c2ccc(F)cc2)cc1 | 4.23% (inactive)
O=C(Nc1ccccc1)Nc1nc2ccccc2s1 | 6.66% (inactive)
CSCCNCc1cn(-c2ccc(F)cc2F)nc1-c1ccccc1C | -21.2% (inactive)
COc1cccc(CC2(CO)CCCN(Cc3nc(-c4cccs4)oc3C)C2)c1 (stereo unspecified) | -7.51% (inactive)
Nc1ccc(SCCN2C(=O)c3ccccc3C2=O)cc1 | 91.7% (active)
Cc1cccc(C(=O)Nc2ccc3c(c2)C(=O)N(CC(C)C)C3=O)c1 | 2.56% (inactive)
C=CCC(Nc1ccccc1)c1cccc(OC)c1OC (stereo unspecified) | 3.89% (inactive)
CC(C)C(=O)Nc1ccc2oc(=O)ccc2c1 | -11.4% (inactive)
CCN(CC)C(=O)C(=O)c1cn(CC(=O)NCc2ccc3c(c2)OCO3)c2ccccc12 | 1.34% (inactive)
O=C(NNS(=O)(=O)Cc1ccccc1)c1ccc([N+](=O)[O-])cc1 | -6.72% (inactive)
Cc1nc2sc(C(=O)c3ccccc3)c(N)c2c2c1CCCC2 | 26.9% (inactive)
COc1ccc(NS(=O)(=O)c2ccc(Oc3c(C#N)cccc3C#N)cc2)cc1 | 1.93% (inactive)

Structure (SMILES) | inhibition
CC(C)Oc1ccc(CCC(=O)NNC(=S)NCc2ccccc2)cc1 | 11.1% (inactive)
CCOc1cnc(-c2c(-c3ccccc3Cl)noc2C)o1 | -6.23% (inactive)
S=C(NCCc1ccccc1)NCC1CCCO1 (stereo unspecified) | 29.2% (active)
S=C(NCc1ccco1)Nc1ccc2c(c1)OCCO2 | -9.96% (inactive)
Cc1cc(C)n(CC(C)NCc2c(C(=O)N3CCOCC3)nc3c(C)cccn23)n1 (stereo unspecified) | 16% (inactive)
Oc1c(Br)cc(/C=N/NC(=S)NCC2CCCO2)cc1Br (stereo unspecified) | 0.61% (inactive)
O=C1c2ccccc2NC(c2ccccn2)N1NS(=O)(=O)c1ccccc1 (stereo unspecified) | -20% (inactive)
NS(=O)(=O)c1ccc(CNC(=O)c2cnccn2)cc1 | -4% (inactive)
CCOC(=O)CC1C(=O)NCCN1c1nc2c(C)cccn2c(=O)c1/C=C1\SC(=S)N(C(C)CC)C1=O (stereo unspecified) | 29.7% (active)
Cc1cccc(-n2ncc3c(N4CCc5ccccc54)ncnc32)c1 | 84.3% (active)
COc1ccc(N2CCN(C(=O)/C(C#N)=C/c3ccccc3)CC2)cc1 | -0.3% (inactive)
CN1C(=O)/C(=N/OC(=O)c2ccccc2Br)c2ccccc21 | -12.3% (inactive)
O=C(NCc1nnc(SCC(=O)N2CCCc3ccccc32)o1)c1ccccc1F | -7.71% (inactive)
O=C(/C=C/c1ccc(Cl)cc1)Nc1ccc(S(=O)(=O)Nc2ncccn2)cc1 | -1.53% (inactive)
Cc1ccc(-n2ncc3c(N4CCN(c5ccc(F)cc5)CC4)ncnc32)c(C)c1 | 27.2% (inactive)
CCNc1nc(Oc2ccc(C(=O)OC)cc2)nc(N2CCOCC2)n1 | -9.79% (inactive)
COc1ccc(CNC(=O)CCC(=O)Nc2nnc(C(C)C)s2)cc1 | -0.16% (inactive)
C/C(=N\OC(=O)c1ccccc1)c1c(C)nc2cc(C)ccn12 | -11.2% (inactive)
CC(C)N(Cc1ccccc1)C(=O)COC(=O)c1cnccn1 | -8.02% (inactive)
O=C(NCCN1CCOCC1)c1ccc2c(c1)N(Cc1ccc(Cl)cc1)CCS2 | 1.26% (inactive)
CN(C)c1ccc(NC(=O)CSc2n[nH]c(-c3ccco3)n2)cc1 | -1.38% (inactive)
Cc1cc(=O)oc2cc(OCCC[n+]3ccccc3)ccc12 | 0.67% (inactive)
CCOC(=O)C1=C(C)NC(C)=C(C(=O)OCC)C1c1ccccn1 | -28.6% (inactive)
CCn1c(=O)c([N+](=O)[O-])c(NCc2ccc3c(c2)OCO3)c2ccccc21 | -5.99% (inactive)

Structure (SMILES) | inhibition
N#CCCCn1c(O)c(N=NC(=O)C(O)c2ccccc2)c2ccccc21 (stereo unspecified) | 5.47% (inactive)
O=C(N/N=C/c1c[nH]c2ccccc12)c1cc2ccccc2o1 | -11.5% (inactive)
COc1cccc(Nc2nnc(SCC(=O)N3CC(=O)Nc4ccccc43)s2)c1 | 1.32% (inactive)
CN(C)/C=C(/C(=O)c1ccc(Cl)c(Cl)c1)c1nnnn1-c1ccccc1 | 1.6% (inactive)
CCOC(=O)CN(C(=O)COc1nc(-c2ccccc2)cc(C)c1C#N)c1ccc(F)cc1 | -12.8% (inactive)
O=C(Nc1ccc(N2CCOCC2)nc1)c1c(F)cccc1F | 6.79% (inactive)
Nc1c(C(=O)c2cccs2)sc2nsc(SCCN3CCCCC3)c12 | 28.7% (active)
O=C(Nc1ccc2oc(-c3ccccc3F)nc2c1)c1ccco1 | -11.6% (inactive)
O=C(NNC(=O)c1ccccc1[N+](=O)[O-])Nc1ccccc1C(F)(F)F | -5.24% (inactive)
Brc1ccc(-c2nn[nH]n2)cc1 | -7.13% (inactive)
CC(C)c1cc(NCc2ccccn2)n2c(nc3ccccc32)c1C#N | -17.9% (inactive)
Cc1cccc2c1N(CCOc1ccccc1)C(=O)C2=O | -6.34% (inactive)
CCc1cc(CNC(=O)CC2C(=O)NCCN2Cc2ccccc2C(F)(F)F)on1 (stereo unspecified) | -1.82% (inactive)
COc1ccc(CCNC2=CC(=O)CC(C)(C)C2)cc1 | -7.01% (inactive)
CC(C)NC(=O)/C(C#N)=C\c1ccc(N(C)C)c(Br)c1 | -16.2% (inactive)
CN(C)CCCn1c(SCCN2C(=O)c3ccccc3C2=O)nc2ccccc2c1=O | 5.65% (inactive)
Cc1ccc(NC(=O)CN(C)CC(=O)Nc2cccc(F)c2)cc1[N+](=O)[O-] | 29.9% (active)
Cn1c(S(=O)(=O)O)nc2ccccc21 | -12.4% (inactive)
COc1ccc(C2=NN(c3nc4ccccc4s3)C(=O)C2)cc1 | -9.89% (inactive)
Nc1nc(NCC2CCCO2)nc(Nc2ccccc2F)c1[N+](=O)[O-] (stereo unspecified) | 6.85% (inactive)
O=[N+]([O-])c1ccc2[nH]c3c(c2c1)CCCC3O (stereo unspecified) | 12.7% (inactive)
N#C/C(=C/c1ccc(-c2ccccc2[N+](=O)[O-])o1)C(=O)NCCN1CCCCC1 | -1.3% (inactive)
O=C(CN1CCCCC1)Nc1ccccc1Cl | -9.78% (inactive)
CC/C(=N\NC(=S)NC(C)C)c1ccc(OC(F)F)cc1 | 0.35% (inactive)
